Source: PubChem BioAssay
D2 PAM-1: D2 dopamine receptor (human) potentiation; actives 0.34% (n = 340,000); AID 485347; P14416; HEK293 T-REx D2, calcium flux, EC20 dopamine potentiation; potentiation, % at 10 µM;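 active means potentiation over 3 SD above the plate norm, cut at about 30% in these data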; further: 0% is about no effect
Target sequence (P14416 whole entry, looked up): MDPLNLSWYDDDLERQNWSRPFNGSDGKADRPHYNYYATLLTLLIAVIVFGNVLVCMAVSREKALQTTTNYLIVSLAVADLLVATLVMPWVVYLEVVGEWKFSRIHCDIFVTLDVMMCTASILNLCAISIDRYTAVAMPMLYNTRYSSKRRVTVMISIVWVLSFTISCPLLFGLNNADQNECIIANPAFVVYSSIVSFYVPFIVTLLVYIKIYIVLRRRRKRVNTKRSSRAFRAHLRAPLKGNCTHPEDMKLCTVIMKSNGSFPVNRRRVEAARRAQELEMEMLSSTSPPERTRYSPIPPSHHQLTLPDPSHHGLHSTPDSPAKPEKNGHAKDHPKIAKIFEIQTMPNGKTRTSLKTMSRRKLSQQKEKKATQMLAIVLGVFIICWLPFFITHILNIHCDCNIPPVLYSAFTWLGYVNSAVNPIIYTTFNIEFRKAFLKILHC
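Using a no-wash calcium dye in inducible, force-coupled HEK293 Trex cells expressing D2, we tracked fluorescence each second for 180 s after compound, then for 180 s after EC20 dopamine to detect augmented signalling.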
D2 PAM-2: potentiates the human D2 dopamine receptor allosterically. DiscoveRx D2 beta-arrestin cells, luminescence, 90 min; 100% = 57 uM dopamine signal. potentiation, % (no concentration beside the values). actives 0.23% (n = 360,000). AID 624464; in the data active means potentiation above about 50%; inconclusive means mostly about 30% to 49%
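PathHunter beta-arrestin assay in DiscoveRx D2 cells. Compounds were added with an EC20 of dopamine (50 nM final) for 90 min at 37 deg C. Luminescence was read 1 h after detection reagent, with 57 uM dopamine as the EC100 control.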
D2 ag-1: agonists of human D2 dopamine receptor (beta-arrestin); DiscoveRx PathHunter D2 beta-arrestin, luminescence, 90 min; 100% = 57 uM dopamine signal; P14416; activation, % (no concentration beside the values); AID 624465; actives 0.084% (n = 360,000); in the data active means activation above about 40%; inconclusive means between about 15% and that limit
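Agonist mode: compounds alone added to overnight-plated D2 PathHunter cells for 90 min at 37 C, with 57 uM final dopamine (EC100) defining full response. Beta-arrestin recruitment detected by chemiluminescent reagent, read after 1 h at ambient temperature.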
D2 antagonist: D2 dopamine receptor (human) antagonism. P14416. HEK293 TREx D2 cells, calcium flux, dopamine EC80. inhibition, % at 10 µM. actives 2% (n = 340,000); in the data active means inhibition above about 30%; inactive means below that, where a call was filed; further: 0% is about no effect
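Calcium flux kinetic readout in an inducible HEK293 TREx D2 line plated overnight at 30 C. After 180 s compound exposure, an EC80 dopamine challenge follows with another 180 s kinetic read to detect antagonism.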
D2 ag-2: D2 dopamine receptor (human) agonism; P14416; HEK293 T-REx D2 cells, calcium flux agonist mode; activation, % at 2 µM; actives 0.53% (n = 340,000);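 active means activation over 3 SD above normal in the single-dose calcium agonist read, cut at about 30% in these data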; further: 0% is about no effect
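Tetracycline-induced HEK293 T-REx cells with force-coupled D2 receptor, plated overnight at 30 C, loaded with no-wash calcium dye. After a 10 s baseline, compound was pin-added and calcium flux read kinetically for 180 s; calcium rises flagged agonists.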
Starred values were filed as active, the others as inactive; u = inconclusive; x = no result shown. This is a sample that favours compounds with a hit; in the whole collection about 2.4% have one here.

SMILES	D2 PAM-1	D2 PAM-2	D2 ag-1	D2 antagonist	D2 ag-2
CCOc1ccc(N2CC(c3nc4ccccc4n3CCCOc3ccccc3OC)CC2=O)cc1 (stereo not given)	0	x	x	x	1
CSC1=NSC2=NC(=O)/C(=C\c3cccs3)C(=N)N12	-5	1	-4	4	0
COc1ccccc1N1CCN(C2CCCN(C(=O)c3cc(C)oc3C)C2)CC1 (stereo not given)	2	-33	-1	-2	-1
O=C(NCCN1C(=O)S/C(=C\c2cccnc2)C1=O)c1ccc([N+](=O)[O-])s1	-1	19	2	33*	-1
COc1ccccc1C(=O)Nc1ccc2nc(SCC(=O)N(C)c3ccccc3)sc2c1	3	x	x	x	0
Cc1ccc(/C=C2\CCC3=C2OC(N)=C(C#N)C3c2ccc(C)cc2)cc1 (stereo not given)	-5	7	-3	-35	72*
Cc1ccc2c(=O)c(C(=O)c3ccc(F)cc3)cn(CC(=O)NCc3ccco3)c2n1	-2	15	5	33*	0
COc1ccc(Oc2coc3cc(OC(=O)c4cccs4)ccc3c2=O)cc1	37*	-4	0	-19	0
Cc1noc(/C=C/NCc2cccnc2)c1S(=O)(=O)N(C)CC(=O)N1CCc2ccccc21	-8	-6	-3	57*	-1
CCCN(c1ccccc1F)S(=O)(=O)c1cc(-c2cc(C)no2)ccc1C	1	x	x	x	0
Cc1c(Cl)ccc2c(C(=O)O)cc(-c3ccccc3)nc12	-14	-5	-5	52*	-2
O=c1c2sc3ccccc3c2n(Cc2ccc(Cl)cc2)c(=O)n1Cc1ccco1	-5	x	x	x	0
COc1ccccc1OCC(=O)NCC1(N(C)C)CCCCC1	1	x	x	x	0
O=C(Cc1ccc(Cl)cc1)NNC(=S)NC(=O)c1cccnc1	3	-7	3	40*	1
O=Cc1ccc(-c2cccs2)s1	x	-19	-1	x	x
CCOc1cc(/C=N/NC(=O)c2nnn(-c3nonc3N)c2C)ccc1OCc1ccc(F)cc1	9	1	8	-7	1
Cc1cccc(NC(=S)NC(NC(=O)c2ccco2)C(Cl)(Cl)Cl)c1 (stereo not given)	-24	-29	0	30*	1
CNc1snc(C)c1C(=O)OCC(=O)N(C)c1ccccc1	24	1	-3	-13	1
Cc1ccc(S(=O)(=O)NCCC(=O)NCc2cccnc2)cc1	x	4	6	x	x
CC1(C)Cc2c(sc3nc(SCC(=O)NCc4ccco4)n(-c4ccccc4)c(=O)c23)CS1	-3	-9	1	30*	1
CC(C)c1ccc(-c2noc(SCC(=O)N3CCCCC3C)n2)cc1 (stereo not given)	2	x	x	x	0
Cc1sc2ncnc(NC3CCN(Cc4ccccc4)CC3)c2c1C	-20	-17	1	68*	1
CC(=O)NC12CC3CC(C1)CC(C(=O)N1CCN(S(=O)(=O)c4ccccc4[N+](=O)[O-])CC1)(C3)C2	-15	-2	-1	45*	0
O=C(NC1CCN(Cc2ccc3ccccc3c2)CC1)c1ccccc1	-23	-34	-3	51*	-2
Cc1ccc(NC(=O)CC2S/C(=N/N=C/C=C/c3ccccc3)NC2=O)cc1Cl (stereo not given)	7	-1	-2	10	0
SMILES	D2 PAM-1	D2 PAM-2	D2 ag-1	D2 antagonist	D2 ag-2
COc1ccccc1Nc1nc(-c2ccccc2F)nc2ccccc12	-13	x	x	x	2
CC1CCCCN1C(=O)c1ccc2c(c1)N(Cc1ccc(F)cc1)C(=O)c1ccccc1S2(=O)=O (stereo not given)	-2	x	x	x	x
O=C(CN1C(=O)NC(Cc2ccccc2)C1=O)Nc1ccc(F)c(Cl)c1 (stereo not given)	3	-2	5	33*	1
O=C(CSc1nc2c([nH]c3ccccc32)c(=O)n1-c1ccccc1)c1ccc(Cl)cc1	0	x	x	x	2
CC(=O)Nc1ccc(C(=O)OCC(=O)c2cccc([N+](=O)[O-])c2)cc1	6	-7	1	17	0
COc1ccc(-c2[nH]nc3oc(=O)cc(C)c23)cc1	28	-7	-2	33*	0
Cc1cc(C)c(C#N)c(N2CCN(Cc3ccccc3)CC2)n1	-27	-21	0	74*	1
Cc1ccc(S(=O)(=O)c2nc(-c3cccc(C)c3)oc2N2CCCCC2)cc1	9	x	x	x	1
COC(=O)c1ccc(OC)c(CN2CCCN(Cc3ccc(C)cc3)S2(=O)=O)c1	-1	x	x	x	0
